Test results taken from PubChem BioAssay.
Inconclusive results are not listed. Active and inactive are the calls of the source.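 The calls were made as follows, unless noted: active = aptamer binding inhibition above 30%, about 3 SD of noise from non-fluorescent compounds; inactive = inhibition at or below 30%.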 Peptide text beside a SMILES is read from it. * marks the point of attachment. Boc = CC(C)(C)OC(=O)*

How the values were obtained:
[1] = rapamycin-like changes in RPL19A-GFP expression – cell-based, S. cerevisiae, multiplex flow cytometry, primary screen (AID 1862; in the data active = percent of DMSO control GFP below about 86%;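 also: lower values mimic rapamycin by blocking the RPL19A rise seen in DMSO cells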); conditions: S. cerevisiae RPL19A-GFP strain, flow cytometry fluorescence, 3 h; at 10 µM; stronger effect = lower value
[2] = TOR pathway GLN3 branch reporter MEP2-GFP changes – S. cerevisiae, multiplex flow cytometry, primary screen (AID 1867;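 active = GFP response, as percent of the DMSO control, above the screen-wide mean plus 3 SD, about 139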;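 also: median GFP channel fluorescence of barcode-gated MEP2-GFP cells measured by flow cytometry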); conditions: S. cerevisiae MEP2-GFP strain, 3 h, at 10 µM, stronger effect = higher value, 100% means same as DMSO wells
[3] = TOR pathway RTG branch CIT2 reporter changes – S. cerevisiae, GFP fusion, multiplex flow cytometry, primary screen (AID 1870;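 active = percent response above a set limit, the screen-wide mean plus 3 SD, cut at about 130% in these data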;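 also: barcoded CIT2-GFP strain pooled with four other GFP strains with rapamycin as positive control; median GFP fluorescence per well over plate mean of DMSO wells so 100% = DMSO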); conditions: S. cerevisiae CIT2-GFP expression, 3 h, at 10 µM, stronger effect = higher value
[4] = TOR pathway LAP4-GFP level changes – S. cerevisiae, multiplex flow cytometry, primary screen (AID 1873;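 active = GFP signal, as percent of the solvent control, above the screen mean plus 3 SD, about 149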); conditions: S. cerevisiae LAP4-GFP expression, 3 h, at 10 µM, stronger effect = higher value
[5] = yeast AGP1-GFP level changes, GLN3 branch – cell-based, multiplex flow cytometry, S. cerevisiae, primary screen (AID 1887;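 active = GFP signal above the screen-wide mean plus 3 SD, that is over about 124.5% of the solvent control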;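 also: AGP1-GFP fusion strain of S. cerevisiae within a five-strain barcoded multiplex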); conditions: 3 h, at 10 µM, stronger effect = higher value
[6] = reduced mouse 2C T cell binding to pMHC/ICAM-1 vesicles – MLPCN validation set, flow cytometry, LFA-1/ICAM-1 modulator project, pilot screen (AID 2523;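 active = response below a set limit, under 55% cells CD8-positive and vesicle-bound, and CD8 cells' 90th-percentile brightness under 279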;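 as to vesicle binding response: mean PE anti-B7-1 fluorescence of CD8+ cells relative to row control; 100% = QL9-loaded vesicles with DMSO vehicle in the same plate row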); conditions: 2C mouse CD8+ T cells, at 7 µM, stronger effect = lower value; double positive events: measured here: CD8+/vesicle+ event percentage
[7] = target: Integrin beta-1 (Homo sapiens) + Integrin alpha-4 (Homo sapiens) (UniProt P13612+P05556); assay: alpha4beta1 integrin LIBS antibody binding reduction – U937 cells, HUTS-21 mAb, flow cytometry, validation set, VLA-4 allosteric modulator project, pilot screen (AID 2674;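 active = inhibition above 50%, about 3 SD of the validation set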;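 also: antibody binding induced by the VLA-4 ligand LDV present at three times its Kd; 0% = LDV ligand with antibody and no compound and 100% = antibody without LDV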); conditions: HUTS-21 LIBS mAb binding, at 6.7 µM, stronger effect = higher value, binding induced by LDV ligand
Sequence of Integrin beta-1 (Homo sapiens) + Integrin alpha-4 (Homo sapiens) (P05556 whole entry, looked up): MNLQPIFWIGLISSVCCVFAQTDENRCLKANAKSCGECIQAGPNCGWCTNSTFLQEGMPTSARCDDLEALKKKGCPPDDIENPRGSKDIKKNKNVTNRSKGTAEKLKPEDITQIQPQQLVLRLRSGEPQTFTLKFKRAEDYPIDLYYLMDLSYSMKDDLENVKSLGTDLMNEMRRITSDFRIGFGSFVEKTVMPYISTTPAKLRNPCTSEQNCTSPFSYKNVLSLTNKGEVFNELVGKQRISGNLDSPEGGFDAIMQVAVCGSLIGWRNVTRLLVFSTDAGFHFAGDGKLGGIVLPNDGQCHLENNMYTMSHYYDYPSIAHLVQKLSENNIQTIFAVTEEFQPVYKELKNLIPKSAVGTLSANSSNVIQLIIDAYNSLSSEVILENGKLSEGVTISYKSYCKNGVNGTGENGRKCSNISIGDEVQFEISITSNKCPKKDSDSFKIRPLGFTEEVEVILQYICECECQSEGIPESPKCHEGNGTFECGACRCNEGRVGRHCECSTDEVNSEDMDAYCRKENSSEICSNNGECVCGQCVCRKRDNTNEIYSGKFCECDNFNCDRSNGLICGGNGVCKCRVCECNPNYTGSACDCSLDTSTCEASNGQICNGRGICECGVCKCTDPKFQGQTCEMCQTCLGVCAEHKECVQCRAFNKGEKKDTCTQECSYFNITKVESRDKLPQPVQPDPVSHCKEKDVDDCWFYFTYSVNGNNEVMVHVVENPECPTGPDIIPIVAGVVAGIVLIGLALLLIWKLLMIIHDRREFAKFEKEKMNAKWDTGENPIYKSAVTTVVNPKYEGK
Sequence of Integrin beta-1 (Homo sapiens) + Integrin alpha-4 (Homo sapiens) (P13612 whole entry, looked up): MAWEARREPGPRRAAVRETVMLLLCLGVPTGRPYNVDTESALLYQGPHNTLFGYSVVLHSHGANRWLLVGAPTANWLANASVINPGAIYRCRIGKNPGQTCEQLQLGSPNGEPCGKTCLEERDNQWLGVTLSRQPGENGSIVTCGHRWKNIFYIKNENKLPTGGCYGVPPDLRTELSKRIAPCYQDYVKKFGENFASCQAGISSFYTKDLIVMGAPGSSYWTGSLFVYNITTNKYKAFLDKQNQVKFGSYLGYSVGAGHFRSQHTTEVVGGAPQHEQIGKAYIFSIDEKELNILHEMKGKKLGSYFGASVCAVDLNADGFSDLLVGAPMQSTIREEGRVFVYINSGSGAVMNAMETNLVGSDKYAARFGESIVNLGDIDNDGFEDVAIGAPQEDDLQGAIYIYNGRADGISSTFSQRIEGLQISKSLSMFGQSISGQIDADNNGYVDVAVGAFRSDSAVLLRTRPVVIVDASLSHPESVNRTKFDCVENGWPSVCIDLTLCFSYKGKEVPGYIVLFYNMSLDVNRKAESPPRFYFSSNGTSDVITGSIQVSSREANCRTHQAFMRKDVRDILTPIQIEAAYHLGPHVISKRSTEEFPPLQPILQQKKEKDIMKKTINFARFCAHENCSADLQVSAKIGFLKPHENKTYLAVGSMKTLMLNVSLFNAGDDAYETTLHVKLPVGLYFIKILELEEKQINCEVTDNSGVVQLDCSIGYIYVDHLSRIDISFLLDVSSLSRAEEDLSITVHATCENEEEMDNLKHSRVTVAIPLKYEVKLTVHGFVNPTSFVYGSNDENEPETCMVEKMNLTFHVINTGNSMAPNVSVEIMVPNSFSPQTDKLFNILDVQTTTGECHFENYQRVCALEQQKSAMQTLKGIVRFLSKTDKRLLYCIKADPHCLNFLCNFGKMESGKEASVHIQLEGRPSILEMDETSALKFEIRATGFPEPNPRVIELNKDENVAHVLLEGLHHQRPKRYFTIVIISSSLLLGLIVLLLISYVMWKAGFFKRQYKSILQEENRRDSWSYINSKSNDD

[8] = calorie-restriction mimetic ROS inhibitors, yeast – validation compound set, pilot screen (AID 2706;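 active = superoxide response below 65% of plate, a cut near 3 SD across the whole screen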;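 also: yeast exposed to compound for one week at 30 degrees C before staining; 100% = mean of all compound wells on the same plate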); conditions: S. cerevisiae aging, superoxide DHE fluorescence; at 10 µM, stronger effect = lower value
[9] = target: Beta-adrenergic receptor kinase 1 (Homo sapiens) (UniProt P25098); assay: GRK2 binders displacing RNA aptamer, biochemical, validation, human GRK2, bead flow cytometry (AID 488806); conditions: bead-bound GRK2, FAM-aptamer displacement, at 10 µM, stronger effect = higher value
Sequence of Beta-adrenergic receptor kinase 1 (Homo sapiens) (P25098 whole entry, looked up, the tested form may be a part): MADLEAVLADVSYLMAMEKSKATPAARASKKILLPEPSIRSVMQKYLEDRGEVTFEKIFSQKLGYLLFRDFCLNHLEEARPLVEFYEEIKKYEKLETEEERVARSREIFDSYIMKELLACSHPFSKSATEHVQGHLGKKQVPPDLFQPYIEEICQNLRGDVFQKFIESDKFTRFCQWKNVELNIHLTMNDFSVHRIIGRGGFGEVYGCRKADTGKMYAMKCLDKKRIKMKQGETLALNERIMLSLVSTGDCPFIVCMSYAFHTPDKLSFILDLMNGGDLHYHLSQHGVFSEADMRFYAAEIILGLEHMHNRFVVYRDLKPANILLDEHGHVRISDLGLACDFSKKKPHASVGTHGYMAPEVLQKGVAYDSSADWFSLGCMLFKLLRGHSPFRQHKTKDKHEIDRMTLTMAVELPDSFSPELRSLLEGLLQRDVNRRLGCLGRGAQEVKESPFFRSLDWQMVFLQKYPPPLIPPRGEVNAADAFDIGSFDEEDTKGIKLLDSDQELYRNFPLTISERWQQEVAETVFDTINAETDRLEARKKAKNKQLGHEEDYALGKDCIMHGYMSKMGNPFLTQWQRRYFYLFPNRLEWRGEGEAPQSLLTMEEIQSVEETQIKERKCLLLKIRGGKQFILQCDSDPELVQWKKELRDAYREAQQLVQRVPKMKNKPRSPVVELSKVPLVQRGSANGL

[10] = target: AP-2 complex subunit beta (Homo sapiens) (UniProt P63010); assay: beta-arrestin/AP2 interaction blockers – biochemical, validation set, GST-AP2 beads, flow cytometry, pilot screen (AID 504541;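 active = inhibition above 54%, about 3 SD of non-fluorescent compounds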;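 also: AP2 carries R879A mutation and is captured from E. coli lysate; bead-bound FITC arrestin peptide fluorescence measuring arrestin peptide binding to AP2; 0% = DMSO wells and 100% = excess unlabeled arrestin peptide control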); conditions: FITC arrestin peptide, at 10 µM, stronger effect = higher value, AP2 beta2 appendage fragment, R879A mutant
Sequence of AP-2 complex subunit beta (Homo sapiens) (P63010 whole entry, looked up, the tested form may be a part, one chain of several): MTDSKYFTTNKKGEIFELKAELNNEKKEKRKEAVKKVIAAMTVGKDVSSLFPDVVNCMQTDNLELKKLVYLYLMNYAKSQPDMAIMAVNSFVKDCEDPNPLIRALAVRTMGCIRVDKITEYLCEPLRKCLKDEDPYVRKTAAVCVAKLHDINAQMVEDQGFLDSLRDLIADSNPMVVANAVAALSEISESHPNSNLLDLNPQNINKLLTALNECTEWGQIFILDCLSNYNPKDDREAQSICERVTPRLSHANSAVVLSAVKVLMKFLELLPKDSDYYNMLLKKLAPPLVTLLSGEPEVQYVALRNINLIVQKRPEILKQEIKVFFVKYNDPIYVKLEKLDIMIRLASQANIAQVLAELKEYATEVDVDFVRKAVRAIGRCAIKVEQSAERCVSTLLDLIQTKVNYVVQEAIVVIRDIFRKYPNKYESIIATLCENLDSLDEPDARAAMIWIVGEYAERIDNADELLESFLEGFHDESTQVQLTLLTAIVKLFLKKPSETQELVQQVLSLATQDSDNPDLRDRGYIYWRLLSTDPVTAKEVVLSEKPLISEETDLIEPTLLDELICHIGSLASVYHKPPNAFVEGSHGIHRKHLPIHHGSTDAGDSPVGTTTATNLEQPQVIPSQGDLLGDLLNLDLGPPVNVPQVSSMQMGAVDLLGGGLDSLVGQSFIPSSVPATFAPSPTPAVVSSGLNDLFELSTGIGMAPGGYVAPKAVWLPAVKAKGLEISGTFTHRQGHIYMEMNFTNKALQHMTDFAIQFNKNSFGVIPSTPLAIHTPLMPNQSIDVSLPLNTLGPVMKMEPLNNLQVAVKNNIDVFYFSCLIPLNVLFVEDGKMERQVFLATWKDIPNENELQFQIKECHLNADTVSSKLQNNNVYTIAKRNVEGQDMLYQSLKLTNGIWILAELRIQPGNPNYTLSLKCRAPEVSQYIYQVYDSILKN

[11] = cytosolic pH regulators acting via V-ATPase – S. cerevisiae, pHLuorin, HTS validation (AID 504600; in the data active = response above about 15%;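 also: plate controls were DMSO for no effect and reference compound for full effect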); conditions: V-ATPase proton transport, at 10 µM, stronger effect = higher value
[12] = system: anti-desmoglein-3 scFv antibody binding to human DSG3; assay: blockers of pathogenic pemphigus antibody–desmoglein-3 binding – biochemical, validation compound set, bead-based, flow cytometry, pilot screen (AID 588368;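 active = binding below the plate cutoff, the plate median minus 3 SD, with a reading above zero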;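 also: signal is the median channel fluorescence of bead-bound GFP antibody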); conditions: Protein G beads, DSG3-Fc, scFv-GFP binding, at 10 µM, stronger effect = lower value
[13] = Nile Red efflux blockade in pump-expressing yeast – validation compound set, multiplex, phenotypic, pilot screen (AID 588506;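 active = efflux inhibition above 0.42, the validation set average plus 4 SD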;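 also: Nile Red retained in cells so higher fluorescence means more efflux inhibition; 0 = negative control wells and 1 = enniatin B 25 µM full block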); conditions: S. cerevisiae pump-expressing triplex, Nile Red efflux flow cytometry; at 10 µM; stronger effect = higher value; the pumps come from Candida albicans
[14] = target: ATP-binding cassette sub-family B member 6 (Homo sapiens) (UniProt Q9NP58); assay: blockers of ABCB6-driven porphyrin uptake – K562-ABCB6 cells, flow cytometry, validation set, pilot screen (AID 588550;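 active = inhibition above the screen-wide mean plus 3 SD, about 51%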;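 also: 0% = DMSO wells and 100% = benzethonium chloride 70 µM positive control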); conditions: K562-ABCB6 porphyrin accumulation, 1 h, at 10 µM, stronger effect = higher value
Sequence of ATP-binding cassette sub-family B member 6 (Homo sapiens) (Q9NP58 whole entry, looked up): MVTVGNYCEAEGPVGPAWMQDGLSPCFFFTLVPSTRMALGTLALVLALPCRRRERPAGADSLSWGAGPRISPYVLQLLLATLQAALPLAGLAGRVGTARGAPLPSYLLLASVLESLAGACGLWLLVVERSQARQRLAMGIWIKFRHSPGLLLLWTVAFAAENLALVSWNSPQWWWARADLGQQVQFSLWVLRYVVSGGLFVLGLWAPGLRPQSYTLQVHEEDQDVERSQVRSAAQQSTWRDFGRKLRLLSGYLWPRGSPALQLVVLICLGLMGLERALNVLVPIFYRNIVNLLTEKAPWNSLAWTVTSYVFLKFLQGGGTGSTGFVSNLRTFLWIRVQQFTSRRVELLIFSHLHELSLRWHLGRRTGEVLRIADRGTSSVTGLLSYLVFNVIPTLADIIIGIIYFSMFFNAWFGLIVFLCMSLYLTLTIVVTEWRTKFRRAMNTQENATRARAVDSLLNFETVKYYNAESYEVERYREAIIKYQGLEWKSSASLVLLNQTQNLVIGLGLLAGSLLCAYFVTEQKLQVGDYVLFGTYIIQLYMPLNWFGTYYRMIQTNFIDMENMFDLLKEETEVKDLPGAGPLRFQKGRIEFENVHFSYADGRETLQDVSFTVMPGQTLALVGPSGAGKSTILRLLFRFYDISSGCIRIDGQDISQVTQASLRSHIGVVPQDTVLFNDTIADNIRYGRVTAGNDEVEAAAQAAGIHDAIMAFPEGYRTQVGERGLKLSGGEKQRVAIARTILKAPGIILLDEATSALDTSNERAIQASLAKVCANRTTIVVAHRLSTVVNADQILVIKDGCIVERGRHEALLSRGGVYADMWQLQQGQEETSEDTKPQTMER

[15] = AML differentiation inducers, ER-HoxA9 marrow cells – cell-based, GFP/MAC1 double positive, flow cytometry, validation set, primary screen (AID 588685;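 active = differentiation response of at least 50%, scaled between solvent and reference control, from cells with both markers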;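 also: compound exposure lasts four days before antibody staining and flow analysis; 0% = DMSO wells and 100% = 5 µM fulvestrant positive control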); conditions: stronger effect = higher value, normalized: vehicle 0, fulvestrant 100
[16] = target: Beta-2 adrenergic receptor (Homo sapiens) (UniProt P07550); assay: agonist-induced loss of surface beta2AR – cell-based, FAP fluorogen, flow cytometry, validation set, pilot screen (AID 504459;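 active = percent response above 42, roughly 3 SD of non-fluorescent test compounds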;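 also: agonist-driven loss of surface beta2AR via internalization measured by FAP dye flow cytometry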); conditions: Am2.2-beta2AR cells, at 10 µM, stronger effect = higher value
Sequence of Beta-2 adrenergic receptor (Homo sapiens) (P07550 whole entry, looked up): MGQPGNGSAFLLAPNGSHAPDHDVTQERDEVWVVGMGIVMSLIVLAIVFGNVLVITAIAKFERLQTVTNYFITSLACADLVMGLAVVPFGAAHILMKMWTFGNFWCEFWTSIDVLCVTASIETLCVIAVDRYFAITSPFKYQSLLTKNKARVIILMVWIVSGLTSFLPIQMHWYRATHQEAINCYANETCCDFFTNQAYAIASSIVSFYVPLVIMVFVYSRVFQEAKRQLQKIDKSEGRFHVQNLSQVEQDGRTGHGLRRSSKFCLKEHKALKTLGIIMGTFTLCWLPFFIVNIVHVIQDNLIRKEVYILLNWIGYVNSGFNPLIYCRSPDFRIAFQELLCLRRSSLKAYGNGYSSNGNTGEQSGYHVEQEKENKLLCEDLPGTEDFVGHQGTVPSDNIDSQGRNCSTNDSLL

O=C(CC(C(=O)O)c1c[nH]c2ccccc12)c1ccccc1 (stereo unspecified)
58.5%: double positive events [6]
inactive: percent of DMSO control GFP [1] 101% | GFP response vs DMSO [2] 109% | percent response of DMSO control [3] 98.8% | GFP response vs DMSO [4] 103% | GFP response, % of DMSO [5] 96.3% | vesicle binding response [6] 147% | inhibition [7] 10% | superoxide response (% of plate) [8] 92.2% | aptamer binding inhibition [9] 4% | inhibition [10] 11.2% | response [11] -1.72% | binding (% of control) [12] 102% | efflux inhibition (fraction of control) [13] 0.03 | inhibition [14] 3% | differentiation response [15] -5.05%

Cc1ccc2c(c1)C(O)(c1c(C)[nH]c3ccccc13)C(=O)N2 (stereo unspecified)
57.8%: double positive events [6]
inactive: percent of DMSO control GFP [1] 98.6% | GFP response vs DMSO [2] 97.9% | percent response of DMSO control [3] 106% | GFP response vs DMSO [4] 96.4% | GFP response, % of DMSO [5] 90.1% | vesicle binding response [6] 259% | inhibition [7] -4.9% | superoxide response (% of plate) [8] 98.1% | aptamer binding inhibition [9] -1% | inhibition [10] -11.2% | response [11] -5.66% | binding (% of control) [12] 102% | efflux inhibition (fraction of control) [13] 0.1 | inhibition [14] 5% | differentiation response [15] -34.1%

CC(C)CC(NC(=O)C1CCCN1C(=O)OC(C)(C)C)C(=O)NCC(N)=O (stereo not drawn) (Boc-Pro-Leu-Gly-NH2; configuration not given here)
62.8%: double positive events [6]
inactive: percent of DMSO control GFP [1] 97.3% | GFP response vs DMSO [2] 98.9% | percent response of DMSO control [3] 92% | GFP response vs DMSO [4] 94.3% | GFP response, % of DMSO [5] 91.8% | vesicle binding response [6] 171% | inhibition [7] -3.97% | superoxide response (% of plate) [8] 89.5% | aptamer binding inhibition [9] 4% | inhibition [10] -1.69% | response [11] -1.76% | binding (% of control) [12] 102% | efflux inhibition (fraction of control) [13] 0.18 | inhibition [14] 8% | differentiation response [15] 19.2%

O=C(NCCCCCc1nc2ccccc2[nH]1)c1ccccc1Cl
active: efflux inhibition (fraction of control) [13] 0.69
62.5%: double positive events [6]
inactive: percent of DMSO control GFP [1] 101% | GFP response vs DMSO [2] 107% | percent response of DMSO control [3] 98.6% | GFP response vs DMSO [4] 95.9% | GFP response, % of DMSO [5] 103% | vesicle binding response [6] 124% | inhibition [7] -7.79% | superoxide response (% of plate) [8] 102% | aptamer binding inhibition [9] 3% | response [16] 25.8% | response [11] -2.36% | binding (% of control) [12] 109% | inhibition [14] 6% | differentiation response [15] 10.1%

CC(C(=O)O)c1ccc(N2Cc3ccccc3C2=O)cc1 (stereo unspecified)
inactive: percent of DMSO control GFP [1] 98.4% | GFP response vs DMSO [2] 103% | percent response of DMSO control [3] 93.9% | GFP response vs DMSO [4] 119% | GFP response, % of DMSO [5] 90.4% | vesicle binding response [6] 2350% | inhibition [7] -7.47% | superoxide response (% of plate) [8] 112% | aptamer binding inhibition [9] -4% | response [16] 3.47% | response [11] 0.33% | binding (% of control) [12] 107% | efflux inhibition (fraction of control) [13] -0.41 | inhibition [14] 1% | differentiation response [15] -1.12%
62.1%: double positive events [6]

CC1(C(=O)O)CCC(C(=O)NC2CCCCCC2)C1(C)C (stereo unspecified)
67.7%: double positive events [6]
inactive: percent of DMSO control GFP [1] 103% | GFP response vs DMSO [2] 106% | percent response of DMSO control [3] 93.9% | GFP response vs DMSO [4] 110% | GFP response, % of DMSO [5] 100% | vesicle binding response [6] 157% | inhibition [7] 28.3% | superoxide response (% of plate) [8] 99.3% | aptamer binding inhibition [9] 3% | response [16] 10.4% | inhibition [10] -8.9% | response [11] -1.45% | binding (% of control) [12] 102% | efflux inhibition (fraction of control) [13] -0.54 | inhibition [14] 7% | differentiation response [15] -5.68%

CC1COc2c(N3CCN(C)CC3)c(F)cc3c(=O)c(C(=O)O)cn1c23 (stereo unspecified)
inactive: percent of DMSO control GFP [1] 92.2% | GFP response vs DMSO [2] 120% | percent response of DMSO control [3] 103% | GFP response vs DMSO [4] 77.6% | GFP response, % of DMSO [5] 90.8% | vesicle binding response [6] 109% | inhibition [7] 11.3% | superoxide response (% of plate) [8] 112% | aptamer binding inhibition [9] 2% | response [16] -5.81% | inhibition [10] 2.93% | response [11] -5.31% | binding (% of control) [12] 95.4% | inhibition [14] 7% | differentiation response [15] -5.73%
64.3%: double positive events [6]

COc1cc(Cl)cc2c1Sc1ccccc1/C2=C/CCN(C)C
inactive: percent of DMSO control GFP [1] 97.1% | GFP response vs DMSO [2] 105% | percent response of DMSO control [3] 94.9% | GFP response vs DMSO [4] 93.7% | GFP response, % of DMSO [5] 92.6% | vesicle binding response [6] 1310% | inhibition [7] -7.47% | superoxide response (% of plate) [8] 104% | aptamer binding inhibition [9] -8% | response [16] 20% | response [11] 0.4% | binding (% of control) [12] 110% | efflux inhibition (fraction of control) [13] -0.09 | inhibition [14] 0% | differentiation response [15] -2.64%
63.9%: double positive events [6]

Cc1oc2cc(O)ccc2c(=O)c1Oc1ccccc1Br
inactive: percent of DMSO control GFP [1] 96.9% | GFP response vs DMSO [2] 108% | percent response of DMSO control [3] 93% | GFP response vs DMSO [4] 102% | GFP response, % of DMSO [5] 98.1% | vesicle binding response [6] 172% | inhibition [7] -12.4% | superoxide response (% of plate) [8] 101% | aptamer binding inhibition [9] 6% | inhibition [10] 4.89% | response [11] 1.47% | binding (% of control) [12] 102% | efflux inhibition (fraction of control) [13] -0.31 | inhibition [14] 9% | differentiation response [15] -13.1%
54.8%: double positive events [6]

Cn1c(=O)c2c(ncn2Cc2ccccc2)n(C)c1=O
65.2%: double positive events [6]
inactive: percent of DMSO control GFP [1] 100% | GFP response vs DMSO [2] 105% | percent response of DMSO control [3] 88.6% | GFP response vs DMSO [4] 103% | GFP response, % of DMSO [5] 109% | vesicle binding response [6] 182% | inhibition [7] -1.97% | superoxide response (% of plate) [8] 96.4% | aptamer binding inhibition [9] 0% | response [16] -23% | response [11] -0.4% | binding (% of control) [12] 104% | efflux inhibition (fraction of control) [13] 0 | inhibition [14] 6% | differentiation response [15] -16.8%
